From ChEMBL document CHEMBL1157539, “Thousands of chemical starting points for antimalarial lead identification” (Nature, 2010) come the findings set out here.

Common to all, as to assay type: functional
Experiment [1] concerns Plasmodium falciparum. Nature of the experiment: GSK_TCMDC: Inhibition of Plasmodium falciparum 3D7 in whole red blood cells, using parasite LDH activity as an index of growth. Test compounds present at 2uM.
In experiment [2] the test system is Plasmodium falciparum. Nature of the experiment: GSK_TCMDC: Inhibition of Plasmodium falciparum Dd2 in whole red blood cells, using parasite LDH activity as an index of growth. Test compounds present at 2uM.
The next experiment deals with HepG2. Nature of the experiment: GSK_TCMDC: Percent inhibition of human HepG2 cell line. Test compounds present at 10uM.

In the case of `C#CC(C)(CO)N1CCCC1` (stereo not drawn), the Inhibition (usually the relative decrease from the control value, in per cent) in the experiment with Plasmodium falciparum [1] is listed as 95%; in the experiment with Plasmodium falciparum [2] it was 1%; in the experiment with HepG2, 10%.

Take `Cc1ccc(NC(=O)c2cccc(CN3CCCN(Cc4cccc(O)c4)CC3)c2)cc1C.O=C(O)C(F)(F)F`: the Inhibition with Plasmodium falciparum [1] is recorded as 95%; with Plasmodium falciparum [2] it was 31%; in the experiment on HepG2, 19%.

With `CS(=O)(=O)c1ccccc1CNC(=O)c1ccc(-c2cccc(-c3nc4cc(C(F)(F)F)ccc4[nH]3)c2)cc1`, the Inhibition stood at 91% in the experiment on Plasmodium falciparum [1], 4% in the experiment on Plasmodium falciparum [2] and 36% with HepG2.

`O=C1Nc2ccc3ncccc3c2/C1=C/Nc1ccc(Cn2ccnc2)cc1`: the Inhibition is on record as 100% in the experiment with Plasmodium falciparum [1], 85% with Plasmodium falciparum [2] and 33% in the experiment with HepG2.

As to `CCOc1cc(C(=O)Nc2ccc3nc(N4CCCCC4)cc(C)c3c2)cc(OCC)c1OCC`, the Inhibition was determined as 100% in the experiment on Plasmodium falciparum [1], 2% in the experiment with Plasmodium falciparum [2] and 26% in the experiment on HepG2.

With `COc1ccccc1C(=O)Nc1ccc(Nc2nc(C)cc(N(C)C)n2)cc1`, the Inhibition in the experiment with Plasmodium falciparum [1] was 100%; in the experiment with Plasmodium falciparum [2] it was 76%; in the experiment with HepG2 it was 1%.

On to `O=C(NCCN1CCCC1)c1cccc(-c2ccc(-c3nc4cc(F)ccc4[nH]3)s2)c1`, for which the Inhibition with Plasmodium falciparum [1] turned out to be 100%; with Plasmodium falciparum [2], 4%; in the experiment with HepG2 it was 51%.

On to `COc1cc(NC(=O)N2CCc3cc(OC)c(OCCN4CCCCC4)cc32)cc(C(F)(F)F)c1.O=C(O)C(=O)O`, for which the Inhibition is on record as 93% in the experiment with Plasmodium falciparum [1], 10% in the experiment with Plasmodium falciparum [2] and 9% with HepG2.

As for `CCc1c(CCNCCCCCCNCCc2ccc(Br)cc2)ccc(OC)c1OC.Cl`, the Inhibition with Plasmodium falciparum [1] is recorded as 99%; in the experiment on Plasmodium falciparum [2], 14%; in the experiment with HepG2, 100%.

Turning to `CC(C)(C)c1ccc(C(=O)N2CCC3(CC2)C(=O)N(CC(=O)NCC2CCCO2)CN3c2ccccc2)cc1` (stereo not drawn), the Inhibition is 100% in the experiment with Plasmodium falciparum [1], 100% with Plasmodium falciparum [2] and 8% in the experiment with HepG2.

Take `O=C(NC1CCCCC1)N(Cc1ccc(-c2ccc(CNC3CCCC3)cc2)cc1)C1CCN(Cc2ccccc2)CC1.O=C(O)C(F)(F)F`: the Inhibition is listed as 99% in the experiment on Plasmodium falciparum [1], 86% with Plasmodium falciparum [2] and 31% with HepG2.
